Assay results: PubChem BioAssay (NCI)
This is part of a sample that, as a whole, favours compounds with a hit. Of some 83,000 tested, about 20% had one in any assay.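 In brief: 96-well plates, 48 h treatment, single concentration, percent growth endpoint.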 Values without a mark were called inactive. Active and inactive are the calls of the source. How the source made its calls: active means growth percent below 10; inactive means the rest.

What was measured:
Experiment in all cases: NCI-60 one-dose screen, 48 h (100 = growth as untreated, 0 = no growth, -100 = all killed)
[1] = test system: SK-MEL-2 melanoma; conditions: 10 µM unless noted
[2] = test system: EKVX NSCLC; conditions: 10 µM unless noted
[3] = test system: SN12C renal; conditions: 10 µM unless noted
[4] = test system: UO-31 renal; conditions: 10 µM unless noted
[5] = test system: TK-10 renal; conditions: 10 µM unless noted
[6] = test system: ACHN renal; conditions: 10 µM unless noted
[7] = test system: CAKI-1 renal; conditions: 10 µM
[8] = test system: A498 renal; conditions: 10 µM unless noted
[9] = test system: CCRF-CEM leukemia; conditions: 10 µM unless noted
[10] = test system: MOLT-4 leukemia; conditions: 10 µM unless noted

| SMILES | growth [1] | growth [2] | growth [3] | growth [4] | growth [5] | growth [6] | growth [7] | growth [8] | growth [9] | growth [10] |
| --- | --- | --- | --- | --- | --- | --- | --- | --- | --- | --- |
| O=c1oc2ccc(-c3ccc(F)cc3F)cc2c(=O)n1-c1cccc(C(F)(F)F)c1 | -12.5% (active) | 8.73% (active) | 1.14% (active) | -18.5% (active) | 15.4% | 4.3% (active) | -12.2% (active) | -34.1% (active) | 22.6% | 5.65% (active) |
| Cc1nn(-c2ccc(Cl)cc2)c(C)c1N=Nc1ccc2oc(=O)ccc2c1 | 110% | 85.6% | 56.4% | 64.8% | 89.6% | 79.4% | 73.7% | 85.6% | 82% | 89.3% |
| O=C(Cn1cc(CN2C(=O)c3ccc([N+](=O)[O-])cc3C2=O)nn1)Nc1ccc(F)cc1Cl | 101% | 97.7% | 101% | 81.3% | 91.2% | 96.9% | 89.9% | 85.8% | 95.6% | 108% |
| NC(=S)N/N=C(/C=C/c1cn(-c2ccccc2)nc1-c1ccc(Cl)cc1)c1cc2ccccc2oc1=O | 82.5% | 35% | 44.3% | 28.5% | 89.9% | 43.7% | 45.9% | 69.3% | 8.22% (active) | 23.7% |
| O=C(CN1C(=O)S/C(=C\c2ccccc2)C1=O)Nc1ccc(C(=O)/C=C/c2cc3ccccc3nc2Cl)cc1 | 83.1% | 65.3% | 91.2% | 57.7% | 84.9% | 83% | 64.1% | 86% | 77.2% | 51.4% |
| Nc1nc(N)c2c(n1)NC(c1ccc(Cl)cc1)CC(c1ccc(Nc3nc(NCCO)nc(Nc4ccc(Cl)cc4)n3)cc1)=N2 (stereo not given) | 54.2% | 76.1% | 56.6% | 39.7% | 72.9% | 57.5% | 49.5% | 82.1% | 4.85% (active) | 3.59% (active) |
| O=C1c2c(c3c4cc(Br)ccc4[nH]c3c3ccc4ccccc4c23)C(=O)N1CCN1CCNCC1 | 113% | 85.9% | 84.8% | 58.7% | 148% | 69.6% | 66.1% | 97.1% | 3.91% (active) | 4.47% (active) |
| COc1ccc(NC2=C(Cl)C(=O)C(C)=C(C)C2=O)cc1 | 89.6% | 31.4% | 87.7% | 89.9% | 149% | 88.8% | 91.5% | 83.3% | 2.14% (active) | 21.8% |
| C#C[C@]1(O)CC[C@H]2[C@@H]3CC=C4c5sc(Nc6ccncc6)nc5CC[C@]4(C)[C@H]3CC[C@@]21C | -15% (active) | -13.7% (active) | 44.1% | -61.8% (active) | 12% | 18.8% | -19.4% (active) | -52.2% (active) | 4.46% (active) | -18.3% (active) |
| O=C1c2c(c3c4cccnc4[nH]c3c3ccc4ccccc4c23)C(=O)N1CCN1CCNCC1 | 113% | 92.4% | 76.7% | 58% | 136% | 37% | 52.2% | 70.2% | 27.2% | 8.49% (active) |
| COCCC[C@H]1O[C@@](O)([C@H](C)[C@@H]2CC(OC)C(O)/C=C(C)/C=C(C)/C=C(\C)C(OC3O[C@@H](C)[C@H](O)C(O)[C@@H]3O)C(C)/C=C(C)/C=C(OC)/C=C(\C)C(=O)O2)C(OC)C(O)[C@]1(C)O[C@H]1C[C@@H](O)[C@H](O[C@H]2C[C@](C)(O)[C@H](O)C(C)O2)C(C)O1 (stereo not given in full) | 50.6% | 21.6% | 68.3% | 25.7% | 49.9% | 67.7% | 73.8% | 56% | 53.9% | 47.8% |
| Oc1ccc(CSc2nnc(-c3ccc(Oc4ccccc4)cc3)n2-c2ccccc2)c2cccnc12 | 37.6% | 14.8% | 19.1% | -5.33% (active) | 23.6% | 6.83% (active) | 13.1% | 35.2% | 10.3% | 18.7% |
| O=C1[C@H]2Cc3c([nH]c4ccccc34)[C@@H](c3ccc(Cl)cc3)N2C(=O)CN1C1CCN(Cc2c(Cl)cccc2Cl)CC1 | 102% | 78.6% | 81.3% | 2.51% (active) | 107% | -33.8% (active) | 54.6% | 111% | 65.8% | 97.3% |
| COc1ccc(NC(=O)Cn2cc(CN3C(=O)c4ccc([N+](=O)[O-])cc4C3=O)nn2)cc1 | 112% | 105% | 99.7% | 88.1% | 103% | 104% | 87.7% | 88.2% | 109% | 101% |
| Cc1cc2nc(C(Cl)Cl)nc(-c3ccco3)n2n1 | 103% | 63.8% | 93.7% | 90.7% | 89.5% | 22% | 51.2% | 51.7% | 98.2% | 74.3% |
| Oc1ccc(CSc2nnc(-c3ccc(Br)cc3)o2)c2cccnc12 | 68.1% | 58.9% | 45.2% | 7.37% (active) | 60% | 17.8% | 25.6% | 74.5% | 15.2% | 24.1% |
| C#CCOc1ccccc1C(Nc1ccccc1)c1nnnn1C1CCCCC1 (stereo not given) | 110% | 95.9% | 104% | 78.5% | 106% | 93.9% | 59.6% | 104% | 92.7% | 88.3% |
| O=[N+]([O-])c1ccc(-c2nnc(SCc3ccc(O)c4ncccc34)o2)cc1 | 25% | 27.3% | 17.1% | 7.09% (active) | 29.2% | 12.6% | 22.9% | 27.7% | 19.2% | 25.1% |
| O=C(Nc1ccc(F)cc1)c1cc(-c2ccc(F)cc2F)ccc1O | -8.37% (active) | 30.5% | 3.57% (active) | -8.25% (active) | 13.1% | 9.87% (active) | -0.83% (active) | -28.7% (active) | 17.8% | 13.9% |
| CN1CCN(Cc2ccc(NC(=O)c3cncc(C#Cc4cnc5ccc(O[C@H]6CCOC6)nn45)c3)cc2C(F)(F)F)CC1 | -88% (active) | -69.7% (active) | -48.4% (active) | -94% (active) | -87.2% (active) | -97.1% (active) | -96.2% (active) | -92.9% (active) | 2.84% (active) | -1.92% (active) |
| COc1ccc(N2CCN(C(=O)CSc3ccc(-c4nc5cc(C)c(C)cc5[nH]4)cn3)CC2)cc1 | 87.1% | 53.3% | 83.2% | 65.1% | 101% | 77.5% | 73.4% | 90.9% | 18.4% | 6.92% (active) |
| Fc1ccc(-c2cc3nc(C(Cl)Cl)nc(-c4cccs4)n3n2)cc1 | 87.7% | 6.21% (active) | 64.5% | 40.6% | 7.64% (active) | -19.9% (active) | -20.4% (active) | -20.7% (active) | 86% | 65.4% |
| Cc1ccc(NC(=O)c2ccc(CN3CCN(C)CC3)c(I)c2)cc1Oc1ccc(-c2[nH]nc3ncnc(N)c23)cc1 | 86.4% | 100% | 90% | 75.8% | 114% | 76.9% | 89.9% | 103% | 3.41% (active) | 11.3% |
| COc1cc(/C=N/n2cnc3oc(-c4ccccc4)cc3c2=N)cc(CN2CCCC2)c1O | 113% | 97% | -78.8% (active) | 9.45% (active) | 114% | 75.9% | 62.7% | 85.7% | -2.49% (active) | 6.5% (active) |
| O=C1[C@H]2Cc3c([nH]c4ccccc34)[C@H](c3ccc(Cl)cc3)N2C(=O)CN1C1CCN(Cc2c(Cl)cccc2Cl)CC1 | 106% | 74.5% | 59.9% | 48.4% | 101% | 72.9% | 41.9% | 101% | 53.4% | 44% |
